AmpC detergent – AmpC beta-lactamase inhibition with detergent present. P00811. AmpC hydrolysis of nitrocefin, absorbance 480 nm, 0.01% Triton. Potency, µM (titrated, usually from 114 µM), for inactives: at the top dose activity change, negative = inhibition, most hits filed as inhibitors. 370,000 tested, 0.041% active. AID 485294;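 further: potency means the concentration at half of the fitted maximal effect; 0% = no-compound wells and -100% = no-enzyme wells; nearly all actives have a fitted effect of over 25% in size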
Target sequence (P00811 whole entry, looked up): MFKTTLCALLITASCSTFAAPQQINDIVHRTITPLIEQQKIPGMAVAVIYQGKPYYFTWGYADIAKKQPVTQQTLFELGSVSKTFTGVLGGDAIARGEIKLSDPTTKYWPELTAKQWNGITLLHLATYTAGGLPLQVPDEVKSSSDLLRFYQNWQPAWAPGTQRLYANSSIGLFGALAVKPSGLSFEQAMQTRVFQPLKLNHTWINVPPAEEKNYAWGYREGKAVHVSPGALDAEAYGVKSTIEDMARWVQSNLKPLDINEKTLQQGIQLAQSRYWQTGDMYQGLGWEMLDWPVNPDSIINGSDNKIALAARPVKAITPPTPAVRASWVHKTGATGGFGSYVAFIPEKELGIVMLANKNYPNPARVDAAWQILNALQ
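AmpC (5.3 nM in the dispensed reagent) in 20 mM phosphate pH 7.0 with 0.01% (detergent screen) or 0.0001% Triton X-100 was preincubated with compounds for 15 min at room temperature. Nitrocefin was then added from an 800 uM solution, and hydrolysis was followed at 480 nm.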
NS1 function inh – inhibitors of influenza NS1 protein function; Potency, µM (doses to about 46.1 µM), for the others: at the top dose activity, positive = more growth; 270,000 tested, 0.4% active; calls by dose curve; further: potency means the concentration at half of the fitted maximal effect; actives are rising curves; nearly all actives have a fitted effect of over 50% in size
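Recovery from NS1-induced slow growth read by OD600 in budding yeast switched to galactose assay medium (pH 6.0, -URA) at 1:100 dilution. Compound 23 nl per well; the matching strain lacking NS1 serves as control.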
AMA1-RON2 inh – disrupts binding of P. falciparum AMA1 to RON2; Potency, µM (series often up to 58.2 µM), for inactives: at the top dose activity change, negative = inhibition, hits mostly inhibitors; AlphaScreen AMA1-biotinylated RON2 peptide binding; 360,000 tested, 0.2% active;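 further: potency means the concentration at half of the fitted maximal effect; 0% = vehicle wells and -100% = peptide control; nearly all actives have a fitted effect of over 45% in size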
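AMA1 (3D7) with his tag at 25 nM final met compounds first, then biotinylated RON2 peptide at 25 nM; detection used donor plus acceptor beads, 10 µg/mL apiece, read by AlphaScreen after 30 min at room temperature.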
AmpC no deterg – blocks E. coli AmpC beta-lactamase in detergent-free assay. P00811. AmpC nitrocefin hydrolysis, absorbance 480 nm, 0.0001% Triton. Potency, µM (highest dose often 57.1 µM), without a hit: at the top dose activity change, negative = inhibition, most hits filed as inhibitors. 330,000 tested, 0.52% active. AID 485341;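 further: potency means the concentration at half of the fitted maximal effect; plate controls were no compound for no effect and no enzyme for full effect; nearly all actives have a fitted effect of over 20% in size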
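AmpC (5.3 nM in the dispensed reagent) in 20 mM phosphate pH 7.0 with 0.01% (detergent screen) or 0.0001% Triton X-100 was preincubated with compounds for 15 min at room temperature. Nitrocefin was then added from an 800 uM solution, and hydrolysis was followed at 480 nm.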
SARS PLpro yeast-1 – SARS-CoV PLP inhibition in yeast. S. cerevisiae expressing SARS-CoV PLpro, growth rescue. Potency, µM (top dose mostly 32.9 µM), without a hit: at the top dose activity, positive = growth rescue, hits mostly activators. 330,000 tested, 0.19% active. AID 485353; calls by dose curve; further: potency means the concentration at half of the fitted maximal effect; 0% is about no effect; nearly all actives have a fitted effect of over 55% in size
SARS PLpro yeast-2 – Rescues yeast growth by inhibiting SARS-CoV PLpro; shares compounds with SARS PLpro yeast-1; calls only; AID 652038; yeast expressing SARS-CoV PLpro, growth phenotype rescue; 1,000 tested, 19% active; call rule not given here
The depositor's hits bear a star; i = inactive; ? = inconclusive; . = no result shown; + = active, no number; [ ] = remark or other dose. Only some compounds are listed: those with a hit (about 0.99% of all), similar ones and a draw of the others. Unless noted, the call rests on the fitted dose curve; in most records, active means well fitted curve in the direction sought with a large enough effect; inconclusive means small, poorly fitted or top-dose-only effect, or another doubt; inactive means no such curve, though single readings can be large; an effect the other way counts as inactive or inconclusive.

SMILES | AmpC detergent | NS1 function inh | AMA1-RON2 inh | AmpC no deterg | SARS PLpro yeast-1 | SARS PLpro yeast-2
Cc1nnc(NC(=O)CSc2cn(Cc3ccccc3)c3ccccc23)s1 | -4% | 3% | 0% | -35% | -6% | .
C/C(=N\NC(=O)C(C)n1nc(C)c([N+](=O)[O-])c1C)c1ccccc1O (stereo not given) | 7% | 15% | 86% | -49% | ? | i
COc1cc(C(=O)Nc2nnc(SCC(=O)NCC3CCCO3)s2)cc(OC)c1OC (stereo not given) | 1% | 9% | 7% | 79% | 4.5µM* | i
CC(=O)Nc1ccc(S(=O)(=O)NC2(C(F)(F)F)C(=O)Nc3c2c(=O)[nH]c(=O)n3-c2ccc(C)c(C)c2)cc1 (stereo not given) | -3% | . | . | . | . | .
CCc1nn2c(=O)cc(COC(=O)c3cccc(NC(=O)c4cccs4)c3)nc2s1 | 15% | . | . | . | . | .
Cc1ccccc1OCc1n[nH]c(=S)n1Cc1ccccc1 | 2% | 2% | 58% | -16% | ? | ?
O=C(COC(=O)c1ccccc1C(=O)c1ccc(Cl)c([N+](=O)[O-])c1)NC1CCCCCC1 | -10% | ? | -7% | -5% | 3.5µM* | +
COc1ccc(/C(N)=N/OC(=O)c2cccc([N+](=O)[O-])c2C)cc1OC | ? | -1% | -3% | -2% | ? | i
CCOc1ccc(N(C)C(=O)C2CCN(S(=O)(=O)c3ccc4c(c3)CCCN4C(C)=O)CC2)cc1 | -6% | . | . | . | . | .
O=S(=O)(Nc1ccc(F)c(C(F)(F)F)c1)c1ccc(N2CCCCS2(=O)=O)cc1 | 21% | . | . | . | . | .
CCOc1ncccc1C(=O)OCC(=O)Nc1ccc2c(c1)CCC2 | . | . | 10% | -1% | ? | i
Cc1cccc(N=C(NO)c2nonc2N)c1 | -7% | 1% | -4% | -15% | 10% | .
COc1ccc(CNC(=O)c2ccc(S(=O)(=O)N3CCCC3)cc2)cc1OC | -13% | 0% | -4% | 7% | ? | i
CN1C[C@H](c2ccccc2)C(O)([C@]2(c3ccccc3)CN(C)C[C@@H](c3ccccc3)C2=O)[C@H](c2ccccc2)C1 (stereo not given in full) | . | -3% | . | . | . | .
Oc1c(C(Nc2cccc(C(F)(F)F)c2)c2ccncc2)ccc2cccnc12 (stereo not given) | 8% | -7% | -24% | -38% | ? | i
N#CC1=C(N)Oc2c(c(=O)oc3ccccc23)C1c1cccnc1 (stereo not given) | -17% | -7% | 15% | -15% | ? | i
N#Cc1c(N2CCN(C(=O)c3ccccc3Cl)CC2)nc(-c2ccccc2)c2c1CCCC2 | 2% | 27% | -5% | 4% | 3.5µM* | i
CC(=O)NC(CC(=O)Nc1ccc(S(=O)(=O)NC2=NCCCCC2)cc1)c1ccccc1 (stereo not given) | 6% | . | 1% | -2% | ? | i
Cc1sc(NC(=O)c2ccccc2)c(C(=O)NC(C)C)c1C | -1% | -2% | 7% | -16% | ? | i
Cc1c(NC(=O)C(F)(F)F)ccc2nc3c(=O)n(C)c(=O)n(C)c3nc12 | 11% | . | . | . | . | .
CC(C)(C)c1ccc(C(=O)N/C(N)=N/c2nc3ccccc3o2)cc1 | 4% | ? | 24% | -14% | ? | i
CCCCNC(=O)N1CCc2ccccc2C1 | ? | -10% | -2% | 3% | 3.2µM* | i
c1ccc(Nc2ncnc3sc4c(c23)CCC4)cc1 | -8% | -13% | 10% | -21% | 2% | .
CCOc1ccccc1N(C)C(=O)C1CCCN(c2ncnc3onc(-c4ccc(F)cc4)c23)C1 (stereo not given) | 10% | . | . | . | . | .
CN(C(=O)COC(=O)c1ccccc1SCC(=O)N1CCCC1)C1CCS(=O)(=O)C1 (stereo not given) | -2% | 2% | 5% | -12% | -3% | .
SMILES | AmpC detergent | NS1 function inh | AMA1-RON2 inh | AmpC no deterg | SARS PLpro yeast-1 | SARS PLpro yeast-2
Cc1c(N/N=C(\C#N)C(=O)c2ccccc2)c(=O)n(-c2ccccc2)n1C | -13% | 8% | -10% | -15% | ? | i
Cc1ccc(-c2noc(COc3ccc4c(c3)OCO4)n2)cc1 | 3% | -1% | -4% | -28% | 13µM* | i
CC[n+]1c(/C=C(/C)SC)sc2ccccc21 | ? | 6% | -9% | -14% | 3.5µM* | i
CCCNC(=S)NCc1ccc(Cl)cc1 | ? | -6% | -22% | -22% | ? | i
Cc1cccc(-c2nn3c(=O)cc(CN4CCN(C(=O)/C=C/c5ccccc5)CC4)nc3s2)c1 | -3% | . | . | . | . | .
Cc1c(C(=O)NCc2ccccc2Br)oc2c1-c1[nH]ncc1CC2 | 11% | . | . | . | . | .
CC1(C)CC2CC(C)(CN2C(=O)c2cc(-c3ccc(O)cc3)on2)C1 (stereo not given) | 6% | -23% | 4% | 21% | -10% | .
CCc1ccc(OCC2c3cc(OC)c(OC)cc3CCN2C(=O)COc2ccccc2)cc1 (stereo not given) | -4% | . | . | . | . | .
N#Cc1nc(-c2ccc(F)cc2)oc1N1CCCC1 | 1% | 7% | -21% | 1% | ? | i
CC(/C=N/Nc1nc(C)cc(C)n1)=C\c1ccc(C(C)C)cc1 | ? | 8% | 36% | 1% | 11µM* | +
C=CCn1c(SCc2cc(=O)n3cc(C)ccc3n2)nnc1-c1cccc(C)c1 | ? | -5% | 10% | 23% | 11µM* | i
CC(=O)C(Sc1nn(C)c(=S)s1)C(=O)Nc1ccccc1 (stereo not given) | -4% | -5% | -1% | -34% | ? | i
O=C(Nc1nc(-c2ccccc2)cs1)c1ccc2c(=O)n3c(nc2c1)CCCCC3 | 2% | ? | -7% | -6% | ? | i
Cc1ccc(C(O)(C(=O)NNc2ccc3ccccc3n2)c2ccc(C)cc2)cc1 | ? | 15% | 60% | -47% | ? | i
CCCN(CCC)CCCNC(=O)Cn1ncn2c(cc3sc(CC)cc32)c1=O | -1% | . | . | . | . | .
CCc1ccccc1NC(=O)Cn1nc(N2CCN(c3ccccc3OC)CC2)ccc1=O | -3% | . | . | . | . | .
O=C(N/N=C/c1cc(Cl)ccc1O)C(=O)Nc1ccccc1OC(F)(F)C(F)F | -7% | 2% | 23% | -17% | 2µM* | i
COc1cccc(NC(=O)Cn2cnc3c(oc4nc5c(cc43)CCCC5)c2=O)c1 | -13% | -12% | -3% | 4% | ? | ?
COC(=O)Cn1c(CN2CCOCC2)nc2c1c(=O)n(C)c(=O)n2C | -10% | 0% | -1% | -15% | ? | i
C=CCNC(=O)C1CC2Cn3c(nc4cc(Cl)c(Cl)cc43)C2N1C (stereo not given) | -4% | . | -2% | -4% | ? | i
COc1ccc(N2CCN(C3CCCN(C(=O)C4=C(C)OCCO4)C3)CC2)cc1 (stereo not given) | ? | 5% | 1% | 10% | ? | i

Source: PubChem
